Measured values taken from PubChem BioAssay (NCI).
This is part of a sample that, as a whole, favours compounds with a hit. Of some 83,000 tested, about 20% had one in any assay.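 Step 1: grow cells in 96-well plates. Step 2: add test compound at a single concentration. Step 3: incubate 48 h. Step 4: record percent growth.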 Values without a mark were called inactive. Activity calls are given as the source filed them. The calls were made as follows: active = growth percent below 10; inactive = the rest.

Experiments:
Assay in all cases: NCI-60 one-dose screen, 48 h (100 = growth as untreated, 0 = no growth, -100 = all killed)
Conditions in all cases: 10 µM unless noted
[1] = test system: NCI-H23 lung
[2] = test system: NCI-H322M lung
[3] = test system: HOP-62 NSCLC
[4] = test system: NCI-H460 lung
[5] = test system: HOP-92 NSCLC
[6] = test system: NCI-H522 lung
[7] = test system: A549/ATCC NSCLC
[8] = test system: 786-0 renal
[9] = test system: COLO 205 colon
[10] = test system: DU-145 prostate
[11] = test system: K-562 leukemia
[12] = test system: MALME-3M melanoma
[13] = test system: MDA-MB-231 breast
[14] = test system: RXF 393 renal
[15] = test system: SF-268 CNS
[16] = test system: SF-295 CNS
[17] = test system: SF-539 CNS
[18] = test system: UACC-257 melanoma
[19] = test system: M14 melanoma

SMILES	growth [1]	growth [2]	growth [3]	growth [4]	growth [5]	growth [6]	growth [7]	growth [8]	growth [9]	growth [10]	growth [11]	growth [12]	growth [13]	growth [14]	growth [15]	growth [16]	growth [17]	growth [18]	growth [19]
Nc1cc(-c2c[nH]c3ccc(F)cc23)nc2cc(-c3c[nH]c4ccccc34)nn12	-12.7% (active)	30.2%	1.04% (active)	3.08% (active)	-9.18% (active)	-49.9% (active)	9.83% (active)	-81% (active)	-88.8% (active)	26.9%	5.2% (active)	-28% (active)	-65.5% (active)	36.5%	35.4%	-66% (active)	-74.8% (active)	-63.3% (active)	–
COc1ccccc1Nc1nnc(-c2c[nH]c3ccccc23)o1	12.6%	43.5%	26.3%	10.8%	16.1%	-31.5% (active)	21.9%	9.22% (active)	-38.8% (active)	12.6%	7.09% (active)	44.1%	3.73% (active)	-48.2% (active)	47.7%	-28.8% (active)	-40.3% (active)	44.7%	20.5%
CC1=NN(C2=NC(=O)C(CC(=O)Nc3ccccc3C(F)(F)F)S2)C(c2ccc(N(C)C)cc2)C1 (stereo not given)	72.6%	76.1%	78.3%	39.6%	7.13% (active)	33.1%	38.2%	61.4%	63.5%	63.6%	28.3%	61.8%	66%	11.6%	47.4%	41.3%	40.2%	58.1%	47.7%
Nc1cc2ccccc2c(=O)n1NC(=O)c1ccccc1	87.4%	104%	103%	105%	111%	89.3%	103%	105%	111%	104%	97.6%	84.4%	87%	104%	95.9%	90.6%	93.7%	104%	100%
COc1ccc2[nH]c(O)c(N=NC(=O)c3ccc4nc(-c5ccc(Cl)cc5)[nH]c4c3)c2c1	65.6%	85.9%	48.9%	101%	73.3%	–	–	90.6%	18%	65.6%	41.8%	33.4%	23.9%	43.4%	27.3%	103%	67.6%	100%	59.4%
COc1c(B(O)O)cccc1-c1nc2ccc3cn[nH]c3c2c2c1CCCC2	72.8%	67.7%	68.7%	56.8%	27.2%	62.6%	41.9%	31.8%	71.7%	69.1%	74.7%	87%	25.3%	-30.3% (active)	50.3%	70%	9.76% (active)	83.9%	88.4%
Cc1ccc(S(=O)(=O)Nc2ccc(-c3ccc4c(c3)NC(=O)/C4=C\c3ccc[nH]3)cc2)cc1	33.8%	68.3%	96.5%	22%	93.4%	87.2%	52.8%	101%	93.3%	65.6%	42.2%	90%	97.4%	96.4%	111%	93.8%	93.8%	110%	90.9%
COc1ccc(N=Nc2c(N)nn3c(-c4ccc(OC)c(OC)c4)ccnc23)cc1	72.8%	88.5%	21.5%	85.2%	67.6%	78.7%	74%	76.2%	103%	79.2%	80.2%	78.4%	81.1%	65.2%	87.2%	65.6%	20.6%	99.3%	–
COC(=O)c1cc(C(=O)C(F)(F)F)n2c3ccccc3c3ccccc3c12	83.6%	90.8%	41.1%	62.1%	59.2%	96%	92.8%	24.2%	79.7%	96%	82.6%	104%	42.4%	69.2%	83.4%	37.2%	67.5%	110%	87.6%
O=C1/C(=C/C=C/c2ccco2)SC(=S)N1CC(=S)C1C=CS(=O)(=O)C1 (stereo not given)	83.1%	38.8%	130%	29.2%	121%	32.5%	47.7%	91.2%	76%	97.4%	75%	83.3%	85.8%	79.4%	91%	88.9%	99%	92.3%	98.9%
Cc1ccc2nc(NC(=O)Nc3cccc(Cl)c3)sc2c1	93.8%	93.7%	111%	99.1%	119%	94%	–	107%	117%	118%	90.3%	93.5%	92%	121%	118%	98.8%	102%	111%	97.6%
COc1ccc(C(=O)C[n+]2cccc3c4ccccc4ccc32)cc1	28.4%	68.8%	44.2%	19.4%	12.5%	–	38.2%	66.9%	26.5%	56.3%	16.4%	34.3%	40.4%	55.8%	38%	29.8%	53.1%	15.4%	38.5%
O=C(c1cc2cc(OCCCN3CCC3)ccc2[nH]1)N1C[C@@H](CCl)c2c1cc(OCc1ccccc1)c1ccccc21	-73.4% (active)	-23.5% (active)	-44% (active)	-60.1% (active)	-18.7% (active)	-70.1% (active)	-18.5% (active)	-86.1% (active)	-84.5% (active)	-29.5% (active)	0.535% (active)	-73.9% (active)	-41.4% (active)	-80.8% (active)	0.226% (active)	-4.45% (active)	-79.8% (active)	-23.1% (active)	-79.3% (active)
Clc1ccccc1Nc1nnc(-c2c[nH]c3ccccc23)o1	22.2%	47.1%	27.2%	16%	43.9%	-25.1% (active)	22.1%	36%	-33.6% (active)	21.5%	6.76% (active)	41.9%	16%	-5.74% (active)	48.5%	9.04% (active)	-43.6% (active)	65%	22.8%
